The results in this text go back to ChEMBL document CHEMBL1961873, “Compounds: GSK PKIS; Assays: Nanosyn kinase panel” (2012).
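Also: each value is the mean percent inhibition of TSSK2.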

For the experiment, the target named is T1, Testis-specific serine/threonine-protein kinase 2 (Homo sapiens) (UniProt Q96PF2).
T1 sequence (whole entry): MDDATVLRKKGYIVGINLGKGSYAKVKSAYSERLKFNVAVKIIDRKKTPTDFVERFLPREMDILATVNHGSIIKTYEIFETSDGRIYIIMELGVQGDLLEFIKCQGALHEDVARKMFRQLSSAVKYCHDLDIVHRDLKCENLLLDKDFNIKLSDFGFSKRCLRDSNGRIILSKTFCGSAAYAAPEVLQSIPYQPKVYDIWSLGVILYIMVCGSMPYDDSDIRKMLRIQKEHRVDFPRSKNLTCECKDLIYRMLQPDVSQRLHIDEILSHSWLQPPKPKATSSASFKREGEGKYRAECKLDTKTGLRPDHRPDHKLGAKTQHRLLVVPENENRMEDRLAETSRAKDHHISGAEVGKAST
Conditions: at 1 µM.
On to `COc1ccc2ncn(-c3cc(O[C@H](C)c4ccccc4Cl)c(C(N)=O)s3)c2c1`, for which the inhibition (in general, the drop in the measured response relative to a control, in per cent) was determined as 1.28%.

Regarding `C#Cc1cccc(Nc2ncnc3ccc(OCCCCNCCS(C)(=O)=O)cc23)c1`, the inhibition stood at 2.71%.

In the case of `NS(=O)(=O)c1ccc(Nc2cc(-c3ccc(O)c(F)c3)n[nH]2)cc1`, the inhibition is -0.52%. As for `C[C@@H](Oc1cc(-n2cnc3ccc(OCC4CCN(C)CC4)cc32)sc1C(N)=O)c1ccccc1Cl`, the inhibition was determined as 3.8%. On to `Fc1ccc(-c2ncn(CCCN3CCOCC3)c2-c2ccncc2)cc1`, for which the inhibition is -0.63%. Turning to `NS(=O)(=O)c1ccc(N/N=C2\C(=O)Nc3ccc(C(=O)NCCCn4ccnc4)cc32)cc1`, the inhibition was found to be 6.71%. Turning to `COc1ccc2cc(-c3c(-c4ccncc4)nc(-c4ccc(S(C)(=O)=O)cc4C)n3C)ccc2c1`, the inhibition was 3.81%.

On to `Clc1ccc(CNc2nccc(-c3cnn4ncccc34)n2)cc1`, for which the inhibition is -1.43%. For `COC(=O)Nc1nc2ccc(Sc3ccc(NC(=O)Nc4cc(C(F)(F)F)ccc4F)cc3)cc2[nH]1`, the inhibition was -1.84%. As to `Fc1ccc(-c2ncn(C3CCNCC3)c2-c2ccnc(Oc3ccc4c(c3)OCO4)n2)cc1`, the inhibition is 4.26%. In the case of `Cc1ccc(C(=O)NC(C)C)cc1-c1ccc(C(=O)NCC2CC2)cc1`, the inhibition is -1.52%. Take `CCS(=O)(=O)c1ccc(OC)c(Nc2ncc(-c3ccccc3Cl)o2)c1`: the inhibition was found to be 0.12%. Turning to `NC(=O)c1cc(-c2ccncc2)cc(-c2ccccc2)c1N`, the inhibition was 1.64%. As for `c1ccc(-c2n[nH]cc2-c2ccnc(-c3ccc(OCCN4CCOCC4)cc3)c2)nc1`, the inhibition is -0.96%. `Cc1ccc(C(=O)NC2CCC2)cc1-c1ccc(C(=O)NCC2CC2)cc1`: the inhibition was -0.03%.

For the compound `CN(c1ccc(NC(=O)Nc2c(Cl)cccc2Cl)cc1)c1ccnc(Nc2cccc(CS(C)(=O)=O)c2)n1`, the inhibition came to 1.93%. Turning to `CS(=O)(=O)CCNCc1cc(-c2cc3c(Nc4ccc(OCc5cccc(F)c5)c(Cl)c4)ncnc3s2)cs1`, the inhibition stood at 2.42%. Turning to `Fc1ccc(-c2c(-c3ccncc3)nc3n2CCS3)cc1`, the inhibition amounted to 2.38%.

Regarding `Cc1ccc(NC(=O)c2ccoc2)cc1-c1ccc(C(=O)NCC2CC2)cc1`, the inhibition is 1.22%.

Consider `NS(=O)(=O)c1ccc(N/N=C2\C(=O)Nc3ccc(-c4cnco4)cc32)cc1`, for which the inhibition worked out at 1.76%. Consider `O=C(Nc1n[nH]c2cc(-c3cc(F)ccc3F)ccc12)C1CC1`, for which the inhibition was 0.5%. As to `Nc1nccc(-c2c(-c3ccc(F)cc3)ncn2C2CCC(O)CC2)n1` (centres undefined), the inhibition was -0.41%. To `C[C@@H](Oc1cc(-n2cnc3ccc(OC4CCN(C)CC4)cc32)sc1C(N)=O)c1ccccc1Cl` belongs 1.72%.

For `CCS(=O)(=O)c1ccc(OC)c(Nc2ncc(-c3cccc(-c4ccccc4F)c3)o2)c1`, the inhibition is -0.69%. As for `O=C1Nc2ccc(I)cc2C1=Cc1cc(Br)c(O)c(Br)c1`, the figure is 2.81%; as for `COc1cccc(/C=N/Nc2ncnc3c2cnn3-c2cccc(OC)c2)c1`, 1.38%; as for `COc1cc2ncn(-c3cc(OCc4cccs4)c(C(N)=O)s3)c2cc1OC`, 7.11%. On to `NC(=O)c1ccc(Oc2nccc(-c3c(-c4ccc(F)cc4)ncn3C3CCNCC3)n2)cc1`, for which the inhibition amounted to 2.46%. Take `CN(C)CCCNc1nccc(-c2c(-c3ccc(F)cc3)nn3cc(C(F)(F)F)ccc23)n1`: the inhibition is -2.11%.

As to `O=C1NC(=O)C(c2cccc(Cl)c2)=C1Nc1ccc(Cl)c(C(=O)O)c1`, the inhibition is 4.21%. As for `NC(=O)Cc1ccccc1Oc1nccc(-c2c(-c3ccc(F)cc3)ncn2C2CCNCC2)n1`, the figure is -0.31%; as for `Fc1ccc(-c2ncn(C3CCNCC3)c2-c2ccnc(Oc3ccc(F)c(F)c3)n2)cc1`, 1.42%. With `O=C(Nc1n[nH]c2cc(-c3ccccc3)ccc12)C1CC1`, the inhibition is 0.6%. Regarding `Cc1nnc(-c2ccc(C)c(-c3ccc(C(=O)NCc4ccc(Cl)cc4)cc3)c2)o1`, the inhibition is 3.27%.
